# In all, about 39,000 sequences were measured (“fluorescence intensity (a.u.)”: median about 4,300, highest 2% from about 39,000 on). The full list was thinned out, with the highest values kept by preference.
# Target: T1, OsSMF1 (Oryza sativa, UniProt Q6ZLB0 1-436)
# T1 sequence: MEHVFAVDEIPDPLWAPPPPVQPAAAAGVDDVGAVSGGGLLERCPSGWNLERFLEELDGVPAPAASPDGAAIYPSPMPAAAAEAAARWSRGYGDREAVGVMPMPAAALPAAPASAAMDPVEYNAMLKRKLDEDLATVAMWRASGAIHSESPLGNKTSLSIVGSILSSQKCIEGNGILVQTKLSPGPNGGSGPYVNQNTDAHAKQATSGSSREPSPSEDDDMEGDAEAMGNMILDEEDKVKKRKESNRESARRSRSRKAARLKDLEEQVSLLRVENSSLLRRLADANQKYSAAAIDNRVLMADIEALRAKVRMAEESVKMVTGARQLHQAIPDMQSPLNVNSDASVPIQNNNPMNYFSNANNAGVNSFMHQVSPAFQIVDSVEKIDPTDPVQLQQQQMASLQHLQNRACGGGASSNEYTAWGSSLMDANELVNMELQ
# Experiment: protein-binding microarray (RPBM); PBS, 2% BSA, 51.3 ng/ul salmon testes DNA, 50 uM zinc acetate, 200 nM TF, 25 C, 1 h; high values mean tight binding
# Details: protein: recombinant; tags: N-terminal polyhistidine and DsRed monomer fusion (pET32a); chain copies: 2; label: CyDye5-dUTP incorporated in the synthesized complementary strand; 3' TTTTT single-stranded linker to array surface; dsDNA, one strand shown
# Summary of the method: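 Per-feature fluorescence intensity (arbitrary units), read on an Axon 4000B scanner, is the binding signal. Transcription factors carrying an N-terminal polyhistidine tag and DsRed fusion were expressed in E. coli BL21-CodonPlus and purified on Ni–NTA. A custom Agilent array, made double-stranded by primer extension with Cy5-dUTP and blocked with 2% BSA, was incubated with 200 nM protein in PBS, 2% BSA, salmon testes DNA and 50 µM zinc acetate at 25 °C for 1 h and then washed.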
row,Sequence,binding signal
1,GGCGGCGATGGCGGCCGTGCTGACGGACGATTTCCTGCTCCGGAGTCACCTAGTGCAG,3220 fluorescence intensity (a.u.)
2,TTTGCATACGTGCATGCTTGATGACGTCATGCTGACGTGGCGGAGTCACCTAGTGCAG,63100 fluorescence intensity (a.u.)
3,TGTATGTCGGGTTGTCGATGATCAAGCCAGTGACACGCTTCGGAGTCACCTAGTGCAG,4000 fluorescence intensity (a.u.)
4,TTCTTATTGTCTTAGCTACAAACGATCCATACAAACATTGCGGAGTCACCTAGTGCAG,4240 fluorescence intensity (a.u.)
5,AATCTACTTCCTCCGTTTTATGTTATAAGACTTTCTAGCACGGAGTCACCTAGTGCAG,3140 fluorescence intensity (a.u.)
6,GCCTAGCCAGGATCGCCGCCGGCGGCGCCGCCGAGTCACACGGAGTCACCTAGTGCAG,33100 fluorescence intensity (a.u.)
7,AATAAACCATGGTGTTTGTATTGGTGTGTTGGTGACTACGCGGAGTCACCTAGTGCAG,3880 fluorescence intensity (a.u.)
8,ACATTATCATGTCACGTCGTCGCGTAATCATGGGTACCCACGGAGTCACCTAGTGCAG,4200 fluorescence intensity (a.u.)
9,TAGATCAATGATGTTGCATGCAACTCACGCGACACATGGTCGGAGTCACCTAGTGCAG,40000 fluorescence intensity (a.u.)
10,GAATTGCCACGTAAGCACCACGTCAGTGCCATGTCAGATGCGGAGTCACCTAGTGCAG,52400 fluorescence intensity (a.u.)
11,GCCGCTTTTGCGAATTTTGCACGTAGACCCCTTGCCGCCCCGGAGTCACCTAGTGCAG,3330 fluorescence intensity (a.u.)
12,GGCGCTGATGTCATGCTGACGTCAGTGCCTGATTTTGCTCCGGAGTCACCTAGTGCAG,56100 fluorescence intensity (a.u.)
13,TTCCTCCATCTTGACGTGGGACCCACCTGGAGATTCATCTCGGAGTCACCTAGTGCAG,4710 fluorescence intensity (a.u.)
14,ACCTTGTACTTTTGTCTACATATGTGTCATTCTATCTTGGCGGAGTCACCTAGTGCAG,5120 fluorescence intensity (a.u.)
15,GCTTGCTTTGTCACATGCAGTTTTACACCTTTTATTTCTCCGGAGTCACCTAGTGCAG,6070 fluorescence intensity (a.u.)
16,ATTTTCATGCTTAGATGTAGTAACTACACCAACATTACATCGGAGTCACCTAGTGCAG,3310 fluorescence intensity (a.u.)
17,GTGTGGGGCCACGTCACAGTGGGCCCCATATGTCGGTGGGCGGAGTCACCTAGTGCAG,12700 fluorescence intensity (a.u.)
18,CATTCAACGCTCGCGTGCGTGCAGTGCCGTGTGTGGACCGCGGAGTCACCTAGTGCAG,54900 fluorescence intensity (a.u.)
19,TCTCTCTCATCCTTCCAATCGATCTCCTCGACCTGCTATGCGGAGTCACCTAGTGCAG,3440 fluorescence intensity (a.u.)
20,GCTCCTCCCGTGCCGCCGCCGTCTCGCGCCAGTGCGTCTCCGGAGTCACCTAGTGCAG,3330 fluorescence intensity (a.u.)
21,CGGATCGAATTGCCACGTAAGCGGCACGTCAGTGCCATGTCGGAGTCACCTAGTGCAG,20000 fluorescence intensity (a.u.)
22,TGTCCCCGAACCGGATCTGCCCGATGCTCGCCGTCAGCATCGGAGTCACCTAGTGCAG,4300 fluorescence intensity (a.u.)
23,GATGTGCGATAGCAGAATGGTGCTAAGTGAGTCACATCGTCGGAGTCACCTAGTGCAG,3970 fluorescence intensity (a.u.)
24,TTCCAGTCCACCGTGGCGGTGGCGCGTCAGCTTTCCAGCCCGGAGTCACCTAGTGCAG,12000 fluorescence intensity (a.u.)
25,ACTCCTCGGATAGGCGATGGCGGCCGCGGTCACCGCGCCACGGAGTCACCTAGTGCAG,3370 fluorescence intensity (a.u.)
26,GCCGTGCCGTGCCGTGCCGGCCCGCGGGCTCGGCCAGCGGCGGAGTCACCTAGTGCAG,30700 fluorescence intensity (a.u.)
27,ATTAGGCTCAAAAGATTCGTCTCGCGATTTTCAGACGAGCCGGAGTCACCTAGTGCAG,41800 fluorescence intensity (a.u.)

row,Sequence,binding signal
1,CTCCGATGGAAGCCACGTCCTGTCCAATTCCCAAACTAACCGGAGTCACCTAGTGCAG,4220 fluorescence intensity (a.u.)
2,CACGGCCTCACCTCCCAGCCCGCGAGCACCGGCGGACGGACGGAGTCACCTAGTGCAG,42400 fluorescence intensity (a.u.)
3,ACGTCTCCTCCTCCTCCACGTCAAACCACAATCCAACCAACGGAGTCACCTAGTGCAG,5400 fluorescence intensity (a.u.)
4,TCAATAATGTGTGCGTGACCTGGGCAAGTGGCGGTAGCAACGGAGTCACCTAGTGCAG,3540 fluorescence intensity (a.u.)
5,CTGCAGTACAACAAACATGATAGTACTTGAAATCATCTTGCGGAGTCACCTAGTGCAG,27400 fluorescence intensity (a.u.)
6,CGCTGTGTATATATGTGCAGGTCCATCCATGAGAGGTTGACGGAGTCACCTAGTGCAG,34900 fluorescence intensity (a.u.)
7,CTCGATACAGAGTGAGCGGGGTATGGCAATGACGAGCTATCGGAGTCACCTAGTGCAG,3160 fluorescence intensity (a.u.)
8,CACACGCAAAGCTGCAAAAGTTGAATTCCATTATTCCACACGGAGTCACCTAGTGCAG,65500 fluorescence intensity (a.u.)
9,CACTAGCTTGTTATATTTACGTGGCACACTTTGATGAGTACGGAGTCACCTAGTGCAG,11500 fluorescence intensity (a.u.)
10,AAGTCTGCAGTTGCACTGGGAGTTGACAAAGAAGATGACGCGGAGTCACCTAGTGCAG,3550 fluorescence intensity (a.u.)
11,CCAACTTTTCCATCACATCGTTCCAATTTCAACCAAACTTCGGAGTCACCTAGTGCAG,21900 fluorescence intensity (a.u.)
12,GACATCTGGAGGCGTCATGCAAGATGTCACATCCATAGAACGGAGTCACCTAGTGCAG,3940 fluorescence intensity (a.u.)
13,ATTCACTTTCTTGATTACGTAGAAGCTTCAGTGTCTATTCCGGAGTCACCTAGTGCAG,3810 fluorescence intensity (a.u.)
14,ATCACTCTACTTTGTCTGTGTCATATTATAAGCTGCTTGACGGAGTCACCTAGTGCAG,5640 fluorescence intensity (a.u.)
15,ACACTGCCACGTCAGCGCCACGTTAGCAAAACCGTCCTCCCGGAGTCACCTAGTGCAG,35500 fluorescence intensity (a.u.)
16,TTATTATTATTGGATGGTTAGATGACAAATCCAACCTCACCGGAGTCACCTAGTGCAG,3640 fluorescence intensity (a.u.)
17,TTCATAGAGAGGGCCGGCAACGGCCTAGGCACGCTGGTGTCGGAGTCACCTAGTGCAG,34700 fluorescence intensity (a.u.)
18,TACATTTCTTTGACAAAACTTTTATAACCAGCTGATGTGGCGGAGTCACCTAGTGCAG,11400 fluorescence intensity (a.u.)
19,GGCTCAAAAGATTCATCTCGCGATTTCCATACAAACTGTACGGAGTCACCTAGTGCAG,46300 fluorescence intensity (a.u.)
20,TTAAATGGTCATTCCTGTGTTTTACAATCATATATCTTACCGGAGTCACCTAGTGCAG,3990 fluorescence intensity (a.u.)
21,CAAGGAAGAATATGCCACCTCCACGGAGGCCGGCGGCGGCCGGAGTCACCTAGTGCAG,3710 fluorescence intensity (a.u.)
22,CGGCAGCCACCTCCCCACTCCATCCTCTCGTCCCCTTTTACGGAGTCACCTAGTGCAG,3870 fluorescence intensity (a.u.)
23,TTAGCAAGTGCCTATGTGAGGATATAGCAATATTTCAATGCGGAGTCACCTAGTGCAG,42200 fluorescence intensity (a.u.)
24,ATCACTTCATTATCACATGACAGACCAACATATAATGATGCGGAGTCACCTAGTGCAG,44500 fluorescence intensity (a.u.)
25,GACGATCAAGATCGACACGACCAACGTGGCATGTTGCGTACGGAGTCACCTAGTGCAG,9470 fluorescence intensity (a.u.)
26,AAACTTATTTGGCCATGGTGTCATCGGGGTTGGCGTTTAGCGGAGTCACCTAGTGCAG,3860 fluorescence intensity (a.u.)
27,GTGTGCTGTGTGTGGTCTGAGATGATGTGTACTGCTGCTACGGAGTCACCTAGTGCAG,3950 fluorescence intensity (a.u.)
